Results reported in PubChem BioAssay (NCATS).
Where “and” joins values, the source holds several entries; their conditions need not be identical. Identical values can stand only once. Records with an inconclusive call do not appear. Calls of active or inactive are those of the source. Unless noted, calls come from the whole dose curve; as a rule, active = well fitted inhibition curve with a large enough effect; inconclusive = small, poorly fitted or top-dose-only effect; inactive = no such curve, though single readings can be large or run the other way.

How the values were obtained:
[1] = qHTS profiling of the MIPE4 collection as inhibitors of Plasmodium falciparum (DD2) proliferation (AID 743345; call rule not given here); conditions: P. falciparum Dd2 in erythrocytes, SYBR Green DNA, 72 h; at 28.5 µM (top of the series) unless noted
Method in brief: (§1)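 Parasite DNA was quantified by SYBR Green I fluorescence (ex 485, em 535 nm) after overnight lysis in saponin/Triton buffer at room temperature. Cultures at 0.3% parasitemia and 2.5% hematocrit were first exposed to compound for 72 h at 37 C; signals were normalised to artemisinin (0.29 uM) and vehicle wells.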

[2] = qHTS profiling of the MIPE4 collection as inhibitors of Plasmodium falciparum (DD2) proliferation (Rep 2) (AID 743346; call rule not given here); conditions: P. falciparum Dd2 in erythrocytes, SYBR Green DNA, 72 h; at 28.5 µM (top of the series) unless noted
Method in brief: as §1

[3] = qHTS profiling of the MIPE4 collection as inhibitors of Plasmodium falciparum (HB3) proliferation (AID 743347; call rule not given here;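 note: plate controls were DMSO vehicle wells for no effect and artemisinin wells for full effect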); conditions: P. falciparum HB3 in erythrocytes, SYBR Green DNA, 72 h; at 28.5 µM (top of the series) unless noted
Method in brief: as §1

[4] = High-throughput drug toxicity screening in the BPDCN cell line Gen2.2 (AID 1224824; call rule not given here;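 note: cells exposed to compounds for 48 h before reading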); conditions: Gen2.2 BPDCN cells; at 45.8 µM (top of the series) unless noted
Method in brief: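 Readout is ATP luminescence from Gen2.2 cells after two days of drug exposure in serum-containing medium at 37 °C. Values express percent activity, with vehicle defining full signal and 9.2 uM bortezomib defining zero.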

[5] = High-throughput drug toxicity screening in the BPDCN cell line Cal-1 (AID 1224825; call rule not given here); conditions: Cal-1 BPDCN cell viability, qHTS; at 45.8 µM (top of the series) unless noted
Method in brief: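 CellTiter-Glo luminescence after 48 h compound exposure; percent activity scaled with DMSO as 100% and bortezomib (9.2 uM final) as 0%. Cal-1 cells seeded at 500/well in RPMI, 10% FBS, no phenol red.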

[6] = qHTS assay for measurement of the activity of small molecule inhibitors on Zika virus induced Caspase-3 activity in human iPSC derived neural progenitor cells (hNPCs) (AID 1224857); note: nearly all actives have a fitted effect of over 65% in size; note: potency is the fitted concentration of half-maximal effect
Method in brief: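 Percent inhibition of virus-induced caspase-3/7 luminescence (Caspase-Glo), scaled between uninfected cells and Zika-infected cells. hNPCs received compound 1 hr before ZIKV at 2 FFU/cell, with 6 hours infection at 37 C.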

[7] = qHTS assay for measurement of the activity of small molecule inhibitors on Zika virus induced Caspase-3 activity in human astrocytoma cells (AID 1224859); note: potency is the fitted concentration of half-maximal effect
Method in brief: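 Luminescent caspase-3/7 read-out (30 min reagent, room temperature) in human SNB-19 cells infected 6 h with ZIKV (2 FFU/cell) after 1 h compound pre-incubation; Data were normalised to uninfected and infected wells.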

[8] = qHTS Screen of the MIPE 4.0 Collection Against Ewings Sarcoma (TC71) (AID 1259253); note: nearly all actives have a fitted effect of over 40% in size; note: potency is the fitted concentration of half-maximal effect
Method in brief: (§2)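 Dose series incubated 48 h with cells in RPMI plus 5% FBS, glutamine and penicillin/streptomycin; cell viability then quantified via CellTiter-Glo.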

[9] = qHTS Screen of the MIPE 4.0 Collection Against Ewings Sarcoma (EW8) (AID 1259255); note: nearly all actives have a fitted effect of over 35% in size; note: potency is the fitted concentration of half-maximal effect;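 for viability: 100% = DMSO-treated cells and 0% = medium-only wells without cells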
Method in brief: as §2

[10] = qHTS Screen of the MIPE 4.0 Collection Against Ewings Sarcoma (RDES) (AID 1259252); note: nearly all actives have a fitted effect of over 35% in size; note: potency is the fitted concentration of half-maximal effect
Method in brief: as §2

| Structure (SMILES) | parasite growth remaining, % of DMSO control (lower = more inhibition) [1] | parasite growth, % of control (lower = inhibition) [2] | growth, % of control [3] | cell viability, % of control (lower = more cytotoxic) [4] | viability (% of control) [5] | Potency [6] | Potency [7] | Potency [8] | Potency [9] | Potency [10] |
| --- | --- | --- | --- | --- | --- | --- | --- | --- | --- | --- |
| Cc1cccc(-c2[nH]ncc2-c2ccc3ncccc3n2)n1 | 94.4% | 81.1% | 52.8% | 759% | 106% | inactive | inactive | inactive |  |  |
| Cc1cc(C2CCCCC2)n(O)c(=O)c1 | 7.36% |  | 9.38% | 17% | 5.31% | inactive | inactive | 5.26 µM (active) | 14.8 µM (active) |  |
| N[C@@H](Cc1cc(I)c(Oc2cc(I)c(O)c(I)c2)c(I)c1)C(=O)O | 89.9% | 91.7% | 75.1% | 163% | 123% | inactive | inactive |  | inactive | inactive |
| O=C(O)c1cn(-c2ccc(F)cc2)c2cc(N3CCNCC3)c(F)cc2c1=O | 67.2% | 50.7% | 208% | 47.7% | 79.5% | inactive | inactive |  |  |  |
| COc1cc2c(N3CCN(C(=O)Nc4ccc(OC(C)C)cc4)CC3)ncnc2cc1OCCCN1CCCCC1 | 8.31% | 12% | 3.25% | 7.51% | 11.3% | inactive | inactive |  | 23.5 µM (active) | 26.4 µM (active) |
| C=C(c1ccc(C(=O)O)cc1)c1cc2c(cc1C)C(C)(C)CCC2(C)C | 81.7% | 105% | 76.8% | 577% | 89.3% | inactive | inactive | inactive |  |  |
| O=C1c2c(O)cc(O)cc2OC(c2ccc(O)c(O)c2)C1O (centres undefined) | 93.8% | 64.4% | 99.5% | 155% | 105% | inactive | inactive |  |  |  |
| CN(C)C(=O)COC(=O)Cc1ccc(OC(=O)c2ccc(N=C(N)N)cc2)cc1 | 93% | 43% | 101% | 129% | 104% | inactive | inactive |  |  | 16.6 µM (active) |
| S=c1nc[nH]c2nc[nH]c12 | 96% |  | 55.2% | 203% | 89.6% | inactive | inactive | 1.87 µM (active) | 2.64 µM (active) |  |
| CC(C)[C@H](N)C(=O)OCCOCn1cnc2c(=O)[nH]c(N)nc21 |  |  |  | 57% | 28.8% | inactive | inactive | inactive | inactive |  |
| COC(=O)N[C@H](C(=O)N[C@@H](Cc1ccccc1)[C@@H](O)CN(Cc1ccc(-c2ccccn2)cc1)NC(=O)[C@@H](NC(=O)OC)C(C)(C)C)C(C)(C)C | 18.2% |  | 9.81% | 159% | 107% | inactive | inactive |  |  | inactive |
| NC(=NCc1ccccc1)NC(=O)c1nc(Cl)c(N)nc1N | 98.4% | 83.5% | 98.4% | 130% | 133% | inactive | inactive |  |  | 16.6 µM (active) |
| CC(S)C(=O)NCC(=O)O (centres undefined) | 123% | 91.7% | 95.5% | 104% | 100% | inactive | inactive |  |  |  |
| CCOC(=O)C(C)Oc1cccc2c(=O)n(CC(=O)Nc3ccc4c(c3)OCCO4)ccc12 (centres undefined) | 92.5% | 81.6% | 96% | 102% | 88% | inactive | inactive | inactive | 2.64 µM (active) |  |
| CN(C)CCCC1(c2ccc(F)cc2)OCc2cc(C#N)ccc21 (centres undefined) | 63.7% | 45.5% | 93% | 120% | 99.6% | inactive | inactive | 14.8 µM (active) | inactive |  |
| Cc1cc(O)c2c(c1)C(=O)c1cc(O)cc(O)c1C2=O |  |  | 98.6% | 207% | 109% | 9.35 µM (active) and 2.51 µM (active) | 9.35 µM (active) | inactive | inactive |  |
| O=C(CCc1ccc(O)cc1)c1c(O)cc(O)cc1O | 96.7% | 7.72% | 5.58% | 141% | 41.1% | inactive | inactive |  | 5.9 µM (active) | 0.166 µM (active) |
| Cc1nc(Nc2ncc(C(=O)Nc3c(C)cccc3Cl)s2)cc(N2CCN(CCO)CC2)n1 | 65.3% | 17.6% | 3.03% | 74.9% | 11.7% | inactive | inactive |  | 20.9 µM (active) |  |
| Nc1nc(OCc2ccccc2)c2[nH]cnc2n1 |  |  |  | 56% | 39.4% | inactive | inactive | 13.2 µM (active) | 26.4 µM (active) |  |
| Nc1ccc(S(N)(=O)=O)cc1 | 15.1% |  | 102% | 169% | 112% | inactive | inactive |  | inactive | inactive |
| CNC[C@H](O)c1ccc(O)c(O)c1 | 70.6% [at 57.5 µM] |  | 78% [at 57.5 µM] | 50.3% [at 92.2 µM] | 79.5% [at 92.2 µM] | inactive | inactive |  |  | 42.9 µM (active) |
| O=C(NC(Cc1cc(=O)[nH]c2ccccc12)C(=O)O)c1ccc(Cl)cc1 (centres undefined) | 96.8% | 89.9% | 75.3% | 149% | 108% | inactive | inactive |  |  |  |
| CN1C(C(=O)Nc2ccccn2)=C(O)c2sccc2S1(=O)=O |  |  |  | 40.6% | 90.4% | inactive | inactive |  | inactive | 5.9 µM (active) |
| O=C(NCCO[N+](=O)[O-])c1cccnc1 | 87% | 118% | 108% | 178% | 117% | inactive | inactive |  | inactive |  |
